Assay results: PubChem BioAssay AID1159580 (chemical genetic matrix, 2015)
In all, about 5,500 compounds went through this assay and about 2,000 (36%) were called active. Inconclusive results (about 18%) are left out. No stated cut-off is given here; in the data, active means normalized growth mostly below about 0.91 (no sharp cut-off); inconclusive means no clear call, values can overlap the other calls; inactive means mostly above about 0.92. This is one part of the list.

Assay: chemical genetic growth profiling, strain panel (AID 1159580);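 further: tested at 20 µM; growth read once vehicle control cultures reached saturation at 30 °C; 1 = growth at the plate median or of vehicle wells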
Conditions: growth OD

Measured: normalized growth

Cc1cc(=O)oc2cc(O)c(O)cc12
inactive: S. cerevisiae deletion strains, locus YJR043C, strain POL32, stronger effect = lower value 0.964 | S. cerevisiae deletion strains, locus YJR066W, strain TOR1, stronger effect = lower value 0.913 | S. cerevisiae deletion strains, locus YKL009W, strain mrt4, stronger effect = lower value 0.922 | S. cerevisiae deletion strains, locus YKL068W, stronger effect = lower value 1.01 | S. cerevisiae deletion strains, locus YKL085W, strain MDH1 (second series), stronger effect = lower value 1.02 | S. cerevisiae deletion strains, locus YKL085W, strain MDH1, stronger effect = lower value 1.02 | S. cerevisiae deletion strains, locus YKL160W, strain elf1, stronger effect = lower value 1 | S. cerevisiae deletion strains, locus YKL190W, strain CNB1, stronger effect = lower value 1.01 | S. cerevisiae deletion strains, locus YKR001C, strain vps1, stronger effect = lower value 0.934 | S. cerevisiae deletion strains, locus YKR026C, strain gcn3, stronger effect = lower value 0.994 | S. cerevisiae deletion strains, locus YKR091W, strain srl3, stronger effect = lower value 0.981 | S. cerevisiae deletion strains, locus YLL001W, strain dnm1, stronger effect = lower value 0.995 | S. cerevisiae deletion strains, locus YLL026W, stronger effect = lower value 0.989 | S. cerevisiae deletion strains, locus YLL041C, strain sdh2, stronger effect = lower value 0.986 | S. cerevisiae deletion strains, locus YLR027C, strain aat2, stronger effect = lower value 0.976 | S. cerevisiae deletion strains, locus YLR039C, strain RIC1, stronger effect = lower value 0.945 | S. cerevisiae deletion strains, locus YLR058C, strain SHM2, stronger effect = lower value 0.99 | S. cerevisiae deletion strains, locus YLR102C, strain apc9, stronger effect = lower value 1.01 | S. cerevisiae deletion strains, locus YLR113W, strain HOG1, stronger effect = lower value 0.954 | S. cerevisiae deletion strains, locus YLR221C, strain rsa3, stronger effect = lower value 0.986 | S. cerevisiae deletion strains, locus YLR258W, strain gsy2, stronger effect = lower value 1 | S. cerevisiae deletion strains, locus YLR262C, strain YPT6 (second series), stronger effect = lower value 0.962 | S. cerevisiae deletion strains, locus YLR262C, strain YPT6, stronger effect = lower value 1.01 | S. cerevisiae deletion strains, locus YLR268W, strain sec22, stronger effect = lower value 0.983 | S. cerevisiae deletion strains, locus YLR320W, strain mms22, stronger effect = lower value 0.987 | S. cerevisiae deletion strains, locus YLR330W, strain CHS5, stronger effect = lower value 1 | S. cerevisiae deletion strains, locus YLR342W, strain FKS1 (second series), stronger effect = lower value 0.992 | S. cerevisiae deletion strains, locus YLR342W, strain FKS1, stronger effect = lower value 1.01 | S. cerevisiae deletion strains, locus YLR357W, strain rsc2, stronger effect = lower value 1.01 | S. cerevisiae deletion strains, locus YLR370C, strain arc18, stronger effect = lower value 0.982 | S. cerevisiae deletion strains, locus YLR371W, strain rom2, stronger effect = lower value 1 | S. cerevisiae deletion strains, locus YLR384C, strain iki3, stronger effect = lower value 0.993 | S. cerevisiae deletion strains, locus YLR418C, strain cdc73, stronger effect = lower value 0.939 | S. cerevisiae deletion strains, locus YML016C, strain PPZ1, stronger effect = lower value 0.994 | S. cerevisiae deletion strains, locus YML032C, strain rad52, stronger effect = lower value 0.965 | S. cerevisiae deletion strains, locus YML120C, strain ndi1, stronger effect = lower value 1 | S. cerevisiae deletion strains, locus YML124C, strain tub3, stronger effect = lower value 1.01 | S. cerevisiae deletion strains, locus YMR058W, strain fet3, stronger effect = lower value 0.989 | S. cerevisiae deletion strains, locus YMR078C, strain ctf18, stronger effect = lower value 1 | S. cerevisiae deletion strains, locus YMR125W, strain sto1, stronger effect = lower value 1.04 | S. cerevisiae deletion strains, locus YMR129W, stronger effect = lower value 1 | S. cerevisiae deletion strains, locus YMR205C, strain PFK2, stronger effect = lower value 1.02 | S. cerevisiae deletion strains, locus YMR223W, strain ubp8, stronger effect = lower value 0.951 | S. cerevisiae deletion strains, locus YMR231W, strain pep5, stronger effect = lower value 0.998 | S. cerevisiae deletion strains, locus YMR307W, strain GAS1, stronger effect = lower value 1.01 | S. cerevisiae deletion strains, locus YNL067W, strain RPL9B, stronger effect = lower value 0.994 | S. cerevisiae deletion strains, locus YNL071W, strain lat1, stronger effect = lower value 0.988 | S. cerevisiae deletion strains, locus YNL128W, strain TEP1, stronger effect = lower value 1.01 | S. cerevisiae deletion strains, locus YNL183C, strain NPR1, stronger effect = lower value 0.902 | S. cerevisiae deletion strains, locus YNL209W, strain ssb2, stronger effect = lower value 1 | S. cerevisiae deletion strains, locus YNL233W, strain BNI4, stronger effect = lower value 0.961 | S. cerevisiae deletion strains, locus YNL248C, strain rpa49, stronger effect = lower value 0.941 | S. cerevisiae deletion strains, locus YNL250W, strain rad50, stronger effect = lower value 1.02 | S. cerevisiae deletion strains, locus YNL271C, strain bni1, stronger effect = lower value 0.993 | S. cerevisiae deletion strains, locus YNL298W, strain CLA4, stronger effect = lower value 0.961 | S. cerevisiae deletion strains, locus YNL307C, strain MCK1, stronger effect = lower value 0.989 | S. cerevisiae deletion strains, locus YNL322C, strain KRE1 (second series), stronger effect = lower value 0.995 | S. cerevisiae deletion strains, locus YNR049C, strain mso1, stronger effect = lower value 0.989 | S. cerevisiae deletion strains, locus YNR052C, strain pop2, stronger effect = lower value 0.974 | S. cerevisiae deletion strains, locus YOL006C, strain TOP1, stronger effect = lower value 0.805 | S. cerevisiae deletion strains, locus YOL012C, strain htz1 1.25 | S. cerevisiae deletion strains, locus YOL147C, strain pex11, stronger effect = lower value 0.993 | S. cerevisiae deletion strains, locus YOR001W, strain rrp6, stronger effect = lower value 0.967 | S. cerevisiae deletion strains, locus YOR061W, strain CKA2, stronger effect = lower value 1 | S. cerevisiae deletion strains, locus YOR069W, strain VPS5, stronger effect = lower value 1.01 | S. cerevisiae deletion strains, locus YOR070C, strain gyp1, stronger effect = lower value 0.99 | S. cerevisiae deletion strains, locus YOR080W, strain dia2, stronger effect = lower value 0.975 | S. cerevisiae deletion strains, locus YOR083W, strain WHI5, stronger effect = lower value 0.978 | S. cerevisiae deletion strains, locus YOR106W, strain vam3, stronger effect = lower value 0.993 | S. cerevisiae deletion strains, locus YOR136W, strain idh2, stronger effect = lower value 1 | S. cerevisiae deletion strains, locus YOR144C, strain elg1, stronger effect = lower value 1 | S. cerevisiae deletion strains, locus YOR184W, strain ser1, stronger effect = lower value 0.88 | S. cerevisiae deletion strains, locus YOR231W, strain MKK1, stronger effect = lower value 0.904 | S. cerevisiae deletion strains, locus YOR265W, strain rbl2, stronger effect = lower value 0.989 | S. cerevisiae deletion strains, locus YOR270C, strain vph1, stronger effect = lower value 0.893 | S. cerevisiae deletion strains, locus YOR290C, strain snf2, stronger effect = lower value 0.937 | S. cerevisiae deletion strains, locus YOR316C, strain cot1, stronger effect = lower value 1 | S. cerevisiae deletion strains, locus YPL051W, strain arl3, stronger effect = lower value 0.987 | S. cerevisiae deletion strains, locus YPL078C, strain atp4, stronger effect = lower value 0.992 | S. cerevisiae deletion strains, locus YPL106C, strain sse1, stronger effect = lower value 0.978 | S. cerevisiae deletion strains, locus YPL240C, strain hsp82, stronger effect = lower value 0.994 | S. cerevisiae deletion strains, locus YPL256C, strain CLN2, stronger effect = lower value 0.936 | S. cerevisiae deletion strains, locus YPR119W, strain clb2, stronger effect = lower value 1.01 | S. cerevisiae deletion strains, locus YPR141C, strain kar3, stronger effect = lower value 1.02 | S. cerevisiae deletion strains, locus YPR163C, strain tif3, stronger effect = lower value 1.02 | S. cerevisiae deletion strains, locus YPR167C, strain met16, stronger effect = lower value 0.981 | S. cerevisiae deletion strains, strain wtn01, stronger effect = lower value 0.988 | S. cerevisiae strains, strain wild type, stronger effect = lower value 1.01
